# Laboratory results reported in PubChem BioAssay (NCI).
# The panel holds about 79,000 compounds, 15% with a hit somewhere; the sample as a whole holds those more often. Unmarked numbers belong to inactive results. Active and inactive are the calls of the source. No stated cut-off is given here; in the data, active means growth inhibition above about 70%; inactive means the rest.
# Tests used:
# [1] = NCI Yeast Anticancer Drug Screen. Data for the wt1 strain (AID 149);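 further: 0% = growth of vehicle-treated wt1 cultures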; conditions: S. cerevisiae wt1 strain (SPY 50644) growth inhibition, stronger effect = higher value
# Procedure, shortened: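 wt1 strain grown with compound or vehicle; inhibition taken from the growth difference.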
# [2] = NCI Yeast Anticancer Drug Screen. Data for the rad50EPP+ strain (AID 151);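 further: 0% = growth of vehicle-treated control cultures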; conditions: S. cerevisiae rad50 mutant strain, stronger effect = higher value
# Procedure, shortened: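 Compounds were applied to the rad50EPP+ yeast strain, which bears a defined DNA repair alteration, and growth inhibition was determined relative to vehicle-treated cultures.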
# [3] = NCI Yeast Anticancer Drug Screen. Data for the rad50 strain (AID 155);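 further: 0% = growth of vehicle-only cultures of the same strain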; conditions: S. cerevisiae rad50 strain growth inhibition, stronger effect = higher value
# Procedure, shortened: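 DNA repair mutant yeast, compound exposure, growth read-out; inhibition is taken relative to vehicle.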
# [4] = NCI Yeast Anticancer Drug Screen. Data for the mec2-1 strain (AID 157); conditions: S. cerevisiae mec2-1 strain, stronger effect = higher value
# Procedure, shortened: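 Strain: mec2-1 (DNA repair/cell cycle alteration). Compound exposure, then growth measured; inhibition expressed relative to vehicle.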
# [5] = NCI Yeast Anticancer Drug Screen. Data for the sgs1 mgt1 strain (AID 161);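 further: 0% = growth of cultures given vehicle only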; conditions: S. cerevisiae sgs1 mgt1 strain, stronger effect = higher value
# Procedure, shortened: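 Inhibition of yeast growth, normalised to vehicle-treated controls, is reported for a strain bearing genetic alterations in DNA damage repair.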
# [6] = NCI Yeast Anticancer Drug Screen. Data for the CLN2oe strain (AID 163);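 further: 0% = growth of vehicle-only control cultures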; conditions: S. cerevisiae CLN2oe strain, stronger effect = higher value
# Procedure, shortened: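 Growth of a genetically modified yeast strain is measured after compound exposure and compared with cultures given vehicle alone.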
# [7] = NCI Yeast Anticancer Drug Screen. Data for the cln2 rad14 strain (AID 165);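 further: 0% = growth equal to vehicle treated cultures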; conditions: S. cerevisiae cln2 rad14 strain, stronger effect = higher value
# Procedure, shortened: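 Compounds are applied to the cln2 rad14 yeast strain, and growth is then compared with that of vehicle-treated cultures to give inhibition.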
# [8] = NCI Yeast Anticancer Drug Screen. Data for the bub3 strain (AID 167); conditions: S. cerevisiae bub3 mutant strain, stronger effect = higher value
# Procedure, shortened: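 In this screen, a yeast mutant lacking normal mitotic checkpoint function is challenged with compound. Relative growth versus vehicle gives the inhibition value.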
# [9] = NCI Yeast Anticancer Drug Screen. Data for the wt2 strain (AID 169);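 further: 0% = growth of vehicle-treated yeast cultures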; conditions: S. cerevisiae wt2 strain growth inhibition, stronger effect = higher value
# Procedure, shortened: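 This strain belongs to a panel of yeast strains with defined genetic alterations in DNA damage repair or cell cycle control. Compounds are applied, and growth inhibition is measured against vehicle-treated cultures.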
# [10] = NCI Yeast Anticancer Drug Screen. Data for the mlh1 strain (AID 171);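 further: 0% = growth of vehicle-treated control cultures of the same strain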; conditions: S. cerevisiae mlh1 strain growth inhibition, stronger effect = higher value
# Procedure, shortened: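 Growth of the mutant yeast strain after compound exposure, expressed as inhibition relative to vehicle-only controls.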
# [11] = NCI Yeast Anticancer Drug Screen. Data for the sgs1 strain (AID 173);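 further: 0% = growth of vehicle-only control cultures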; conditions: S. cerevisiae sgs1 mutant, stronger effect = higher value
# Procedure, shortened: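 Growth of a yeast strain bearing a defined genetic alteration is measured after compound treatment. Inhibition is expressed relative to vehicle-only controls.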
# [12] = NCI Yeast Anticancer Drug Screen. Data for the mlh1 rad18 strain (AID 175); conditions: S. cerevisiae mlh1 rad18 strain growth inhibition, stronger effect = higher value
# Procedure, shortened: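 Read-out is yeast growth inhibition, calculated against vehicle-only controls. The compound was applied to a strain engineered with DNA damage repair alterations.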
# [13] = NCI Yeast Anticancer Drug Screen. Data for the rad18 strain (AID 177); conditions: S. cerevisiae rad18 mutant growth inhibition, stronger effect = higher value
# Procedure, shortened: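 Growth of the mutant yeast strain after compound exposure, normalised to vehicle-only cultures.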
# [14] = NCI Yeast Anticancer Drug Screen. Data for the rad14 strain (AID 159);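 further: 0% = growth of vehicle-treated control cultures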; conditions: S. cerevisiae rad14 strain growth inhibition, stronger effect = higher value
# Procedure, shortened: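 DNA repair-defective yeast, compound-exposed; % growth inhibition derived by comparison with vehicle-treated controls.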
# [15] = at 5.0 µM (retest, dose inferred, filed as 0.5)
# [16] = at 50.0 µM (retest, dose inferred, filed as 5.0)
compound,measurement,setting,value
Oc1ccc(Br)cc1C=Nc1cccc(C(F)(F)F)c1,growth inhibition,[1]; at 1.2 µM,-2%
same,growth inhibition,[1]; at 3.7 µM,-7%
same,growth inhibition,[1]; at 11.0 µM,9%
same,growth inhibition,[1]; at 33.0 µM,91% (active)
same,growth inhibition,[1]; at 100.0 µM,97% (active)
same,growth inhibition,[2]; at 1.2 µM,0%
same,growth inhibition,[2]; at 3.7 µM,4%
same,growth inhibition,[2]; at 11.0 µM,10%
same,growth inhibition,[2]; at 33.0 µM,30%
same,growth inhibition,[2]; at 100.0 µM,64%
same,growth inhibition,[3]; at 1.2 µM,-28%
same,growth inhibition,[3]; at 3.7 µM,-20%
same,growth inhibition,[3]; [15],16%
same,growth inhibition,[3]; at 11.0 µM,32%
same,growth inhibition,[3]; at 33.0 µM,91% (active)
same,growth inhibition,[3]; [16],92% (active)
same,growth inhibition,[3]; at 50.0 µM,70.5% (active)
same,growth inhibition,[3]; at 100.0 µM,97% (active)
same,growth inhibition,[4]; at 1.2 µM,3%
same,growth inhibition,[4]; at 3.7 µM,-7%
same,growth inhibition,[4]; [15],-17%
same,growth inhibition,[4]; at 11.0 µM,59%
same,growth inhibition,[4]; at 33.0 µM,97% (active)
same,growth inhibition,[4]; [16],97% (active)
same,growth inhibition,[4]; at 50.0 µM,85.5% (active)
same,growth inhibition,[4]; at 100.0 µM,97% (active)
same,growth inhibition,[5]; [15],1%
same,growth inhibition,[5]; [16],63%
same,growth inhibition,[5]; at 50.0 µM,81.7% (active)
same,growth inhibition,[6]; at 1.2 µM,-4%
same,growth inhibition,[6]; at 3.7 µM,-1%
same,growth inhibition,[6]; at 11.0 µM,-1%
same,growth inhibition,[6]; at 33.0 µM,1%
same,growth inhibition,[6]; at 100.0 µM,25%
same,growth inhibition,[7]; [15],28%
same,growth inhibition,[7]; [16],86% (active)
same,growth inhibition,[7]; at 50.0 µM,61%
same,growth inhibition,[8]; at 1.2 µM,-6%
same,growth inhibition,[8]; at 3.7 µM,-1%
same,growth inhibition,[8]; [15],42%
same,growth inhibition,[8]; at 11.0 µM,-5%
same,growth inhibition,[8]; at 33.0 µM,0%
same,growth inhibition,[8]; [16],94% (active)
same,growth inhibition,[8]; at 50.0 µM,88.2% (active)
same,growth inhibition,[8]; at 100.0 µM,28%
same,growth inhibition,[9]; at 1.2 µM,-1%
same,growth inhibition,[9]; at 3.7 µM,-1%
same,growth inhibition,[9]; at 11.0 µM,0%
same,growth inhibition,[9]; at 33.0 µM,10%
same,growth inhibition,[9]; at 100.0 µM,65%
same,growth inhibition,[10]; at 1.2 µM,-1%
same,growth inhibition,[10]; at 3.7 µM,17%
same,growth inhibition,[10]; at 11.0 µM,68%
same,growth inhibition,[10]; at 33.0 µM,96% (active)
same,growth inhibition,[10]; at 100.0 µM,97% (active)
same,growth inhibition,[11]; at 1.2 µM,14%
same,growth inhibition,[11]; at 3.7 µM,10%
same,growth inhibition,[11]; at 11.0 µM,65%
same,growth inhibition,[11]; at 33.0 µM,94% (active)
same,growth inhibition,[11]; at 100.0 µM,97% (active)
same,growth inhibition,[12]; [15],48%
same,growth inhibition,[12]; [16],97% (active)
same,growth inhibition,[12]; at 50.0 µM,66.9%
same,growth inhibition,[13]; at 1.2 µM,-15%
same,growth inhibition,[13]; at 3.7 µM,-12%
same,growth inhibition,[13]; at 11.0 µM,16%
same,growth inhibition,[13]; at 33.0 µM,83% (active)
same,growth inhibition,[13]; at 100.0 µM,97% (active)
CCC1SC(=S)N(c2ccc(Cl)cc2)C1=O (stereo unspecified),growth inhibition,[1]; at 1.2 µM,-2%
same,growth inhibition,[1]; at 3.7 µM,-2%
same,growth inhibition,[1]; at 11.0 µM,10%
same,growth inhibition,[1]; at 33.0 µM,23%
same,growth inhibition,[1]; at 100.0 µM,78% (active)
same,growth inhibition,[2]; at 1.2 µM,-5%
same,growth inhibition,[2]; at 3.7 µM,21%
same,growth inhibition,[2]; at 11.0 µM,42%
same,growth inhibition,[2]; at 33.0 µM,96% (active)
same,growth inhibition,[2]; at 100.0 µM,98% (active)
same,growth inhibition,[3]; at 1.2 µM,-17%
same,growth inhibition,[3]; at 3.7 µM,-19%
same,growth inhibition,[3]; [15],8%
same,growth inhibition,[3]; at 11.0 µM,6%
same,growth inhibition,[3]; at 33.0 µM,84% (active)
same,growth inhibition,[3]; [16],35%
same,growth inhibition,[3]; at 50.0 µM,45%
same,growth inhibition,[3]; at 100.0 µM,96% (active)
same,growth inhibition,[4]; at 1.2 µM,-3%
same,growth inhibition,[4]; at 3.7 µM,-5%
same,growth inhibition,[4]; [15],1%
same,growth inhibition,[4]; at 11.0 µM,-6%
same,growth inhibition,[4]; at 33.0 µM,-9%
same,growth inhibition,[4]; [16],43%
same,growth inhibition,[4]; at 50.0 µM,26.7%
same,growth inhibition,[4]; at 100.0 µM,16%
same,growth inhibition,[14]; at 1.2 µM,4%
same,growth inhibition,[14]; at 3.7 µM,1%
same,growth inhibition,[14]; at 11.0 µM,12%
same,growth inhibition,[14]; at 33.0 µM,26%
same,growth inhibition,[14]; at 100.0 µM,75% (active)
same,growth inhibition,[5]; [15],4%
same,growth inhibition,[5]; [16],68%
same,growth inhibition,[5]; at 50.0 µM,66%
same,growth inhibition,[6]; at 1.2 µM,-9%
same,growth inhibition,[6]; at 3.7 µM,-10%
same,growth inhibition,[6]; at 11.0 µM,-16%
same,growth inhibition,[6]; at 33.0 µM,-20%
same,growth inhibition,[6]; at 100.0 µM,75% (active)
same,growth inhibition,[7]; [15],-3%
same,growth inhibition,[7]; [16],-4%
same,growth inhibition,[7]; at 50.0 µM,-11.6%
same,growth inhibition,[8]; at 1.2 µM,-11%
same,growth inhibition,[8]; at 3.7 µM,-10%
same,growth inhibition,[8]; [15],-6%
same,growth inhibition,[8]; at 11.0 µM,-13%
same,growth inhibition,[8]; at 33.0 µM,22%
same,growth inhibition,[8]; [16],44%
same,growth inhibition,[8]; at 50.0 µM,6.05%
same,growth inhibition,[8]; at 100.0 µM,97% (active)
same,growth inhibition,[9]; at 1.2 µM,-5%
same,growth inhibition,[9]; at 3.7 µM,1%
same,growth inhibition,[9]; at 11.0 µM,20%
same,growth inhibition,[9]; at 33.0 µM,65%
same,growth inhibition,[9]; at 100.0 µM,92% (active)
same,growth inhibition,[10]; at 1.2 µM,-14%
same,growth inhibition,[10]; at 3.7 µM,-10%
same,growth inhibition,[10]; at 11.0 µM,-10%
same,growth inhibition,[10]; at 33.0 µM,48%
same,growth inhibition,[10]; at 100.0 µM,97% (active)
same,growth inhibition,[11]; at 1.2 µM,-8%
same,growth inhibition,[11]; at 3.7 µM,-8%
same,growth inhibition,[11]; at 11.0 µM,22%
same,growth inhibition,[11]; at 33.0 µM,75% (active)
same,growth inhibition,[11]; at 100.0 µM,98% (active)
same,growth inhibition,[12]; [15],0%
same,growth inhibition,[12]; [16],71% (active)
same,growth inhibition,[12]; at 50.0 µM,65%
same,growth inhibition,[13]; at 1.2 µM,-8%
same,growth inhibition,[13]; at 3.7 µM,-10%
same,growth inhibition,[13]; at 11.0 µM,-3%
same,growth inhibition,[13]; at 33.0 µM,48%
same,growth inhibition,[13]; at 100.0 µM,87% (active)
